Format in all cases: functional
Assay [1] has as its target Solute carrier family 2, facilitated glucose transporter member 1 (Homo sapiens) (UniProt P11166). Put plainly: ST_JUDE_LEISH: Cytotoxicity at 2uM final concentration against transgenic Leishmania Mexicana promastigotes LmGLUT1 that are glucose transport deficient and complemented with the human glucose transporter GLUT1. Activity is measured by DNA content using SYBR green in vitro.

Assay [2] has as its target Hexose transporter 1 (Plasmodium falciparum) (UniProt O97467). Put plainly: ST_JUDE_LEISH: Cytotoxicity at 2uM final concentration against transgenic Leishmania Mexicana promastigotes LmPfHT that are glucose transport deficient and complemented with the Plasmodium falciparum hexose transporter. Activity is measured by DNA content using SYBR green in vitro.
For assay [3], the target named is Glucose transporter (Leishmania mexicana) (UniProt O61059). Put plainly: ST_JUDE_LEISH: Cytotoxicity at 2uM final concentration against transgenic Leishmania Mexicana promastigotes LmGT2 that are glucose transport deficient and complemented with the L. Mexicana glucose transporter 2. Activity is measured by DNA content using SYBR green in vitro.

One may read the inhibition as the change of the read-out against control, counted positive when it falls.

SMILES strings stand for the structures.

Chain of Solute carrier family 2, facilitated glucose transporter member 1 (Homo sapiens) (P11166 whole entry): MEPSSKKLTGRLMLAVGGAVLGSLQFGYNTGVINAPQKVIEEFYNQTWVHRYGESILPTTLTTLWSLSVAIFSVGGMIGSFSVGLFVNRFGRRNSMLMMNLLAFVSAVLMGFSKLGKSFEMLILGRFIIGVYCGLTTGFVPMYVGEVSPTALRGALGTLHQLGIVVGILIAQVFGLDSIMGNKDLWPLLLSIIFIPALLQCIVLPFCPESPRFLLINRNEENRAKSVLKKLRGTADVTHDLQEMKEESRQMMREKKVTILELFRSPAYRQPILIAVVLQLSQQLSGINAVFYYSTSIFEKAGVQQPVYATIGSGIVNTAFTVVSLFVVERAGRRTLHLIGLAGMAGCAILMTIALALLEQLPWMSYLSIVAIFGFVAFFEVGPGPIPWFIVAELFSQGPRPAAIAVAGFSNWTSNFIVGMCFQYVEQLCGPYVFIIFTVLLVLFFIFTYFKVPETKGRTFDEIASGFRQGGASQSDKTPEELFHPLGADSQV

In the case of `[O-][S+]1c2ccccc2Sc2ccccc21`, the inhibition in assay [1] amounted to 2.27%; in assay [2], 3.44%; in assay [3], 1.95%.
Taken in the same sequence, the figures for `CC(Cc1ccc(Cl)cc1)Nc1nc(NC2CCCC2)nc(N2CCC(C#N)(c3ccccc3)CC2)n1` (stereo not drawn) were 8.45%, 5.49% and -0.98%.
For the molecule `CC(C)CCn1c(Sc2ccc(C#N)c([N+](=O)[O-])c2)nnc1-c1cccc(Cl)c1`, the values for the inhibition in assay [1], in assay [2] and in assay [3] were 9.63%, 9.97% and 8.26%, respectively.
Taken in the same sequence, the figures for `O=C(Nc1ccc(-c2nc3ccccc3[nH]2)cc1)c1ccc(S(=O)(=O)N2CCCCCC2)cc1` were 1.06%, 2.45% and 1.91%.
On to `Cc1ccc2c(Cl)c(C(=O)N3CC(C)OC(C)C3)sc2c1` (stereo not drawn), for which the inhibition was 0.22% in assay [1], 1.09% in assay [2] and 3.43% in assay [3].
With `CCCc1cc(Cc2cnc(N)nc2N)cc(OC)c1OC`, the inhibition was 0.14% in assay [1], 2.78% in assay [2] and 0.24% in assay [3].
Taken in the same sequence, the figures for `Oc1c(CN2CCCC(C(F)(F)F)C2)cc(Cl)c2ccccc12` (stereo not drawn) were 1.85%, 2.27% and 3.06%.
In the same order, the values of `COc1ccc(C(=O)C2CC2CN(C)CC(O)c2cc(C)c(OC)cc2C)cc1` (stereo not drawn) are 8.26%, 7.67% and 6.57%.
In the same order, the values of `Nc1nc(N)c2c(ccc3c2ccn3Cc2ccc(-c3ccccc3)cc2)n1` are 113%, 113% and 113%.
In the case of `O=S(=O)(Nc1ccc(CCN2CCC(N3CCCCC3)CC2)cc1)c1ccc2ccccc2c1`, the inhibition in assay [1] stood at 4.91%; in assay [2] it was 11.2%; in assay [3], 4.79%.
In the same order, the values of `CCCCN1C(=N)NC(c2ccccc2)(c2ccccc2)C1=O` are 5.12%, 3.94% and 3.58%.
In the same order, the values of `Cc1noc(-c2ccccc2)c1NC(=O)NC1CCN(CCCCCNC(=O)/C=C/c2ccc(Cl)c(Cl)c2)CC1` are 4.35%, 5.32% and 3.4%.
In the same order, the values of `CCNC(=O)Nc1ccc(-c2cnc(N)c(-c3nc4ccc(OC)cc4[nH]3)c2)cc1` are 3.5%, 4.42% and 3.1%.
`Cc1[nH]c(C)c(-c2ccc(C#Cc3ccc(F)cc3F)cc2)c(=O)c1Br`: the results for the inhibition in assay [1], in assay [2] and in assay [3] were -0.29%, 1.21% and 0.22%, respectively.
In the same order, the values of `N#Cc1ccc(N/C(=N\c2cccc(Cl)c2Cl)NCc2ccc(Cl)cc2Cl)c(O)c1` are 9.71%, 9.71% and 9.16%.
In the same order, the values of `O=C(N[C@@H](Cc1ccccc1)[C@H](O)CNC1CCc2ccccc2C1)c1cc(C2CCCC2)cc(N2CCCC2=O)c1` (stereo partly drawn) are -3.59%, 2.21% and -4.47%.
`CN(Cc1cccc(F)c1)C1CCN(c2cc(NC(=O)c3ccc(F)cc3)ccn2)C1` (stereo not drawn): the inhibition in assay [1] was 2.33%; in assay [2] it was -0.57%; in assay [3] it was 1.63%.
In the same order, the values of `CCc1cc(NCc2ccncc2)nc(Nc2ccc(F)cc2)n1` are 14.4%, 6.44% and 4.12%.
With `COc1cc2nc(N3CCC(CNC(=O)c4cc5ccccc5s4)CC3)nc(N)c2cc1OC`, the results for the inhibition in assay [1], in assay [2] and in assay [3] were 11.8%, 11% and 10.4%, respectively.
With `Cc1ccc(C)c2c1[nH]c1ccc(C3=NCCN3)cc12`, the inhibition came out at 0.89% in assay [1], 1.39% in assay [2] and 1.4% in assay [3].
Taken in the same sequence, the figures for `N#Cc1ccc(N/C(=N\c2ccc(-c3ccccc3)cc2)NCCc2c[nH]c3ccccc23)c(O)c1` were 9.42%, 8.49% and 8.99%.
Taken in the same sequence, the figures for `CCOc1cc(C(C)C)ccc1N1CCN(CCCCNC(=O)c2ccc(NC(=O)c3ccc(Cl)cc3)cc2)CC1` were 4.38%, 2.39% and 2.86%.
As for `N#Cc1ccc(N(CCNS(=O)(=O)c2cc(Br)c(Cl)s2)Cc2ccccc2C(F)(F)F)cc1C(F)(F)F`, the inhibition was 3.37% in assay [1], 0.82% in assay [2] and 1.55% in assay [3].
In the same order, the values of `O=C(Nc1ccccc1)N(Cc1ccc(-c2cccc(CNCc3ccc4c(c3)OCO4)c2)cc1)C1CCN(Cc2ccccc2)CC1` are -0.01%, 0.92% and 2.9%.
Taken in the same sequence, the figures for `COc1cc(Cc2cnc(NCCN3CCNCC3)nc2N)ccc1OCc1ccc(C(F)(F)F)cc1` were 3.49%, 4.49% and 6.93%.
Taken in the same sequence, the figures for `Cc1nc(-c2cccc3c(NC(=O)N4CCc5cc6nccc(N7CCN(C)CC7)c6cc54)cccc23)no1` were 1.15%, -2.64% and -0.68%.
Consider `COc1ccc(CNC(=O)c2cnc3c(O)cccc3c2Nc2cccc(NC(=O)c3ccc(F)cc3)c2)cc1`, for which the inhibition was 76% in assay [1], 78.5% in assay [2] and 75.3% in assay [3].
In the same order, the values of `Cc1cc(Nc2nc(NCc3cccnc3)nc3ccccc23)n[nH]1` are 8.58%, 10.4% and 10%.
In the same order, the values of `O=C(CCc1cccnc1)Nc1ccc(-c2cccc(-c3nc4cc(F)ccc4[nH]3)c2)cc1` are 10.7%, 9.99% and 8.65%.
In the same order, the values of `Cc1cccc2nc(-c3ccc(-c4cccc(C(=O)NCCN5CCCC5)c4)s3)[nH]c12` are 10.1%, 10.7% and 9.13%.
For the molecule `CCn1cc(C=C2Oc3c(ccc(O)c3CN3CCCCC3)C2=O)c2ccccc21`, the figures for the inhibition in assay [1], in assay [2] and in assay [3] were 5.49%, 4.09% and 3.27%, respectively.
In the same order, the values of `O=C(NC1CCCCN(Cc2ccccc2O)C1)c1cc(F)cc(F)c1` (stereo not drawn) are 4.28%, 5.08% and 3.51%.
Taken in the same sequence, the figures for `CCOc1ccc(Br)cc1/C=C/C(=O)Nc1ccc2c(c1)CCCN(C)C2` were 11.6%, 10.4% and 11.8%.
In the same order, the values of `COc1ccc([N+](=O)[O-])cc1N(Cc1ccccc1-c1ccccc1)S(=O)(=O)c1ccc(C(F)(F)F)cc1` are 3.87%, 5.68% and 2.13%.
Take `Cc1cc(N(C)C)nc(Nc2ccc(NC(=O)C3CCCCC3)cc2)n1`: the inhibition in assay [1] turned out to be 5.14%; in assay [2], 5.64%; in assay [3], 3.75%.
In the same order, the values of `Cc1nnc2sc(-c3cccc(NC(=O)c4ccc(N5CCCCC5)c([N+](=O)[O-])c4)c3)nn12` are 0.34%, -1.03% and -0.5%.

Values taken from ChEMBL document CHEMBL3433997, “St. Jude Leishmania screening dataset” (2016).
